MITF primary: MITF inhibitors, primary screen, biochemical, AlphaScreen, human; AlphaScreen MITF homodimerization, bead proximity signal; inhibition, % at 2.6 µM; actives 0.91% (n = 650,000); AID 1259374, 2018; in the data active = inhibition above about 50%;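 note: 0% = vehicle wells with protein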
Target sequence (O75030 whole entry, looked up): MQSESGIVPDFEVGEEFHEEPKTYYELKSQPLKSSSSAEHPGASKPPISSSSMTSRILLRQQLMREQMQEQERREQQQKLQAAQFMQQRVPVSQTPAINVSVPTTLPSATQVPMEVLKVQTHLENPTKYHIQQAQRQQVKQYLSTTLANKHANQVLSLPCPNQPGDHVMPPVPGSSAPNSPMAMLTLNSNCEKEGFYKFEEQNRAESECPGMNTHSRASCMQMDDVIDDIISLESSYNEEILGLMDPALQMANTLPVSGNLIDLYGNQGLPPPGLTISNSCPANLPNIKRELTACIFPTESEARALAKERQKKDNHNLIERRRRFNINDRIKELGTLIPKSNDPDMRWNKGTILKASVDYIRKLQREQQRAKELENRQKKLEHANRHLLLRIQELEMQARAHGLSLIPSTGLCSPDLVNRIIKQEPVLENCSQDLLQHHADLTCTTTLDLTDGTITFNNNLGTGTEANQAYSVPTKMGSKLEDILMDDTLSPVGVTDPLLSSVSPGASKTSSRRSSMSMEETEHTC
FBW7 act: FBW7 E3 ligase activators, primary screen, biochemical, AlphaScreen, human; F-box/WD repeat-containing protein 7 (Homo sapiens), Q969H0; AlphaScreen FBW7–phospho-cyclin E peptide binding, activator screen; normalized activity (activation), % at 26.1 µM; actives 0.13% (n = 650,000); in the data active = normalized activity above about 1.9%;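 note: purified mutant Fbw7 with reduced substrate affinity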
GPR151 ag: activators of human GPR151, primary screen, cell-based, PathHunter beta-arrestin, luminescence; actives 1% (n = 650,000); AID 1508602, 2020; G-protein coupled receptor 151 (Homo sapiens), Q8TDV0; PathHunter beta-arrestin GPR151 cells; activation, % at 11.2 µM; in the data active = activation above about 4.9%;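 note: 0% = median of compound wells and 100% = cells with positive control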
TEAD-YAP block: TEAD-YAP interaction inhibition, primary screen, TEAD-YAP interaction inhibitor project, luminescence, HEK-TIYL cells; TEAD-Gal4/YAP UAS-luciferase luminescence; inhibition, % at 9.12 µM; actives 1.4% (n = 640,000); in the data active = inhibition above about 32%;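 note: 0% = median of test compound wells and 100% = reference inhibitor wells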
MITF inh conf: MITF inhibitors, retest of hits, confirmation, biochemical, AlphaScreen, triplicate; AlphaScreen MITF homodimerization, biotin/His-MITF beads; shares compounds with MITF primary; inhibition, % at 2.6 µM; actives 16% (n = 4,700);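 active = inhibition above a cutoff derived from the DMSO control wells, cut at about 28% in these data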;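 note: 0% = MITF dimer wells with DMSO only; inhibitors lower the bead chemiluminescence by keeping MITF from dimerizing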
AlphaScreen DR: AlphaScreen optical interference compounds, dose response, counter-screen, biochemical, HTS; AlphaScreen optical interference counterscreen, cell-free; IC50, µM; actives 6% (n = 480); shares compounds with MITF primary; call rule not given here
AlphaScreen intf2: AlphaScreen optical interference compounds, counter-screen for MITF inhibitor project, biochemical, triplicate; shares compounds with MITF primary; LysRS AlphaScreen counterscreen, signal interference; inhibition, % at 2.6 µM; actives 7.6% (n = 4,700);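 active = inhibition above a cutoff derived from the DMSO control wells, cut at about 30% in these data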
The depositor's hits bear a star; nt = no result shown. This is a sample that favours compounds with a hit; in the whole collection about 3.5% have one here.

SMILES | MITF primary | FBW7 act | GPR151 ag | TEAD-YAP block | MITF inh conf | AlphaScreen intf2 | others
COc1ccc(C(=O)N2CCN(Cc3ccco3)CC2)cc1 | 54.6* | -0.1 | 0.6 | -3.7 | -12.7 | 6.3
CCCCCN1C(=O)C(=O)c2ccccc21 | -3.4 | -0.1 | 1.9 | -0.6 | nt | nt
CCCCC/C=C/C=C1/C=CC(=O)[C@@H]1C/C=C\CCCC(=O)O | 26.1 | nt | 1.1 | nt | nt | nt
CCOC(=O)/C(C#N)=C/c1ccc(OC(=O)c2ccccn2)cc1 | 60.5* | -1.1 | -2.8 | 17.4 | 25.8 | 53.8*
COc1ccc2[nH]c3c(c2c1)CCNC31CCN(C(=O)NC(C)C)CC1 | -8.7 | -0.1 | -0.5 | -19.3 | nt | nt
Cc1cccc(C(=O)N2CCN(Cc3ccccc3)CC2)c1 | 5.5 | 0.4 | 0.0 | 3.0 | nt | nt
COCCn1nnnc1C(c1ccc(O)cc1)N1CCN(C)CC1 (stereo not drawn) | 10.2 | 0.5 | 1.4 | 13.7 | nt | nt
CC(C)COC(=O)Nc1nnc(Cc2ccc(Cl)c(Cl)c2)s1 | 19.7 | 0.3 | 1.1 | 7.4 | nt | nt
COc1ccc(N2CCN(C(=O)c3ccccc3I)CC2)cc1 | 6.8 | -0.1 | 2.2 | 0.7 | nt | nt
CSC1=NC(=Nc2cccc(C(F)(F)F)c2)C2(CCCCC2)N1c1ccc(Br)cc1 | 3.4 | -0.1 | -0.1 | -1.8 | nt | nt
CCOC(=O)CSc1nc2ccccc2[nH]1 | 13.6 | 0.1 | 1.0 | -5.7 | nt | nt
CCOc1ccc(OCCN2CCOCC2)cc1 | 75.7* | 0.0 | 0.7 | -18.3 | 9.7 | 15.5
Cc1ccc([N+](=O)[O-])c(OCCCN2CCN(Cc3ccccc3)CC2)c1 | 44.1 | -0.3 | 0.7 | -5.8 | nt | nt
CCN1CCN(c2nc3cc(OC)ccc3cc2CNC(C)COC)CC1 (stereo not drawn) | -0.7 | -0.3 | 1.7 | -4.3 | nt | nt
CCOC(=O)C1(CCc2ccccc2)CCN(C(=O)CCn2cnnn2)CC1 | 60.8* | 0.0 | 2.4 | -22.6 | -0.7 | 8.1
O=C(/C=C/c1ccco1)N1c2ccccc2CCc2ccccc21 | -10.4 | -0.2 | 1.5 | 0.3 | nt | nt
CC(NC(=O)C1CCNCC1)c1ccccc1 (stereo not drawn) | 51.4* | -0.1 | 0.1 | 10.9 | 1.0 | 12.5
Cc1ccc(-n2cnnn2)cc1-n1cnnn1 | -11.4 | 0.1 | 1.3 | 4.5 | nt | nt
Clc1ccc(OCCN2CCCC2)c2ccccc12 | 53.0* | -0.2 | 1.5 | -6.7 | -9.3 | -5.0
O=C1C2CCCCC2C(=O)N1c1ccc2c(c1)CCC2 (stereo not drawn) | 18.6 | -0.1 | -2.9 | -18.3 | nt | nt
CC(c1ccccn1)N(CCN(C)C)C(=S)Nc1cccc(F)c1 (stereo not drawn) | 87.5* | -1.6 | 2.4 | 4.5 | 42.5* | 95.9*
Cc1cc(Nc2ccccc2)nc(N2CCN(Cc3ccc4c(c3)OCO4)CC2)n1 | 20.5 | 0.1 | -1.1 | 3.0 | nt | nt
Cc1cc(NC(=O)c2ccc(Br)cc2)ccc1O | 75.1* | 0.0 | -0.4 | 80.0* | 16.7 | 14.1
Cc1sc2ncn(CC(=O)NCC(=O)Nc3ccc4c(c3)OCO4)c(=O)c2c1C | 54.9* | 0.4 | -1.7 | -7.6 | -0.7 | 13.5
Cc1ccc([N+](=O)[O-])c(OCCOCCN2CCN(Cc3ccccc3)CC2)c1 | 70.1* | -0.2 | -0.2 | -4.7 | 11.9 | -0.4
SMILES | MITF primary | FBW7 act | GPR151 ag | TEAD-YAP block | MITF inh conf | AlphaScreen intf2 | others
Cc1ccc(CN2CCN(C3CCCC3)CC2)cc1 | 38.2 | -0.1 | 1.2 | 0.6 | nt | nt
O=C1N(CN2CCN(c3cccc(C(F)(F)F)c3)CC2)c2ccccc2C12OCCCO2 | 8.0 | 0.1 | 1.2 | 8.3 | nt | nt
Cc1cccc(C)c1OCCOCCNCCN | 54.6* | -0.4 | 0.2 | -1.4 | -11.8 | -0.1
COc1cccc(C(=O)Nc2ccc(-c3ccccc3)cc2)c1 | -1.6 | -0.1 | -2.2 | -15.8 | nt | nt
CC1CCN(CC(O)COc2cccc3ccccc23)CC1 (stereo not drawn) | -5.3 | -0.2 | -0.4 | 14.5 | nt | nt
Cc1ccc(NC(=S)N(Cc2ccc(F)cc2)C2CCCCC2)cc1 | 17.6 | 0.3 | 0.6 | -9.5 | nt | nt
Cc1nc([N+](=O)[O-])cn1CC(=O)Nc1ccc(F)c(Cl)c1 | 52.6* | 0.2 | 2.1 | 12.5 | -6.2 | -3.8
COC(=O)c1cccc(C(=O)Oc2ccc(Br)cc2)n1 | -1.2 | -0.2 | 0.9 | -0.3 | nt | nt
CCN1C(C(=O)c2ccccc2)=C(NC(=O)c2ccc(C)cc2)c2ccccc2S1(=O)=O | 53.6* | 0.0 | -0.8 | -0.6 | -0.8 | 0.1
CC1=C(C#N)C(c2cccc(O)c2)C2=C(CC(c3ccccc3)CC2=O)N1 (stereo not drawn) | -0.7 | 0.0 | -0.9 | 5.9 | nt | nt
Cc1ccnc(NC(c2ccc(C(C)(C)C)cc2)c2ccc3cccnc3c2O)c1 (stereo not drawn) | -8.8 | -0.1 | -0.1 | 18.7 | nt | nt
CN1CCN(CCCCOc2ccc(C(=O)c3ccccc3)cc2)CC1 | 74.8* | -0.1 | -0.7 | 2.0 | -0.9 | 8.0
COCCNCC(=O)Nc1ccc(CN2CCCCC2)cc1 | 53.0* | -0.1 | -0.2 | 1.8 | 13.6 | 13.2
CC(C)(C)C(=O)N1CCC(Cn2nc(-c3ccccc3)ccc2=O)CC1 | 3.4 | -0.1 | -1.3 | -9.6 | nt | nt
COc1cc(CN2CCN(Cc3ccccc3)CC2)cc2c1OCO2 | 77.7* | 0.1 | -0.5 | -1.2 | 7.2 | -2.2
CCn1c2ccccc2c2cc(CN3CCN(Cc4cc(OC)c(OC)c(OC)c4)CC3)ccc21 | 61.3* | 0.5 | -1.2 | 1.4 | 0.9 | 2.3
CCOc1ccc(CN2CCN(Cc3ccccc3[N+](=O)[O-])CC2)cc1 | 56.4* | 0.0 | 2.4 | 9.7 | 4.2 | 4.4
CC(C)(C)c1ccc2c(c1)OCC(C(=O)N1CCC3(CC1)NC(=O)c1ccccc1O3)O2 (stereo not drawn) | -4.5 | -0.1 | 0.2 | -10.8 | nt | nt
Cc1ccc(S(=O)(=O)NCC2(c3ccccc3)CCCC2)cc1 | -5.3 | -0.2 | -0.7 | -0.6 | nt | nt
COc1cc(NC(=O)c2ccc3nc(Nc4ncccn4)sc3c2)cc(OC)c1OC | 1.3 | -0.1 | 2.6 | 4.1 | nt | nt
c1ccc(-c2ccc(OCCCCn3cncn3)cc2)cc1 | 55.4* | -0.2 | 0.7 | -51.0 | 37.0* | 7.2 | AlphaScreen DR=>6.48
COc1cc(S(=O)(=O)N(C)C2CCCCC2)ccc1Cl | -11.4 | 0.0 | 0.1 | 7.6 | nt | nt
CCC(C)(C(=O)NC1CCCCC1)N(CC1CCCO1)C(=O)c1ccc(=O)[nH]c1 (stereo not drawn) | 79.2* | 0.4 | -0.5 | 3.7 | -7.2 | -4.4
CCOc1ccccc1OCCN1CCCC1 | 74.9* | 0.9 | -0.2 | 6.8 | -12.1 | -8.5
C1=CC2CC1CC2CN1CCN(C2CCCCCC2)CC1 (stereo not drawn) | 55.2* | -0.1 | -0.4 | 14.3 | -3.2 | -5.7

Screens as filed in PubChem BioAssay.
